What all share (assay): protein-binding microarray (PBM); PBM: ~300 nM protein, 6 mM HEPES pH 7.8, 80 mM KCl, 0.5 mM EDTA, 0.5 mM EGTA, 6% glycerol, 35 ng/ul poly-dIdC, 1% milk, 1 h, room temperature; Ap Aiptasia and Nv Nematostella (sea anemones) / Co Capsaspora / Aq Amphimedon (sponge) / Dm Drosophila / Hu human; RHD is the Rel homology domain; high values mean tight binding
Holding throughout (conditions): dsDNA, one strand shown

For assay [1], the target named is T1, GST-Ap-NF-kB RHD (Exaiptasia pallida (Aiptasia), UniProt A0A913YAJ5 2-422).
T1 sequence: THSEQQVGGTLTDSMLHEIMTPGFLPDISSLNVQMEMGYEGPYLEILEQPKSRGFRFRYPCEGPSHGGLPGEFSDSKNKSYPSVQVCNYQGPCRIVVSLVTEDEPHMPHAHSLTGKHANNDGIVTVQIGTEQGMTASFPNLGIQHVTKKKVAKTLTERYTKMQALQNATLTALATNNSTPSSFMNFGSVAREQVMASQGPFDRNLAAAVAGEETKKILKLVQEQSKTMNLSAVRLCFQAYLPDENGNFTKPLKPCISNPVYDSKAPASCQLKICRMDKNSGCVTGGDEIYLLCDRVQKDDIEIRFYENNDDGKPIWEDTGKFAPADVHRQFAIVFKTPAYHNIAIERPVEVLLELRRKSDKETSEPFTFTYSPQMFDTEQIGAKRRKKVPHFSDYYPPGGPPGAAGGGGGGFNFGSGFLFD

Assay [2] addresses T2, GST-Nv-NF-kB (Cys allele) (Nematostella vectensis, UniProt E5G601 2-411).
T2 sequence: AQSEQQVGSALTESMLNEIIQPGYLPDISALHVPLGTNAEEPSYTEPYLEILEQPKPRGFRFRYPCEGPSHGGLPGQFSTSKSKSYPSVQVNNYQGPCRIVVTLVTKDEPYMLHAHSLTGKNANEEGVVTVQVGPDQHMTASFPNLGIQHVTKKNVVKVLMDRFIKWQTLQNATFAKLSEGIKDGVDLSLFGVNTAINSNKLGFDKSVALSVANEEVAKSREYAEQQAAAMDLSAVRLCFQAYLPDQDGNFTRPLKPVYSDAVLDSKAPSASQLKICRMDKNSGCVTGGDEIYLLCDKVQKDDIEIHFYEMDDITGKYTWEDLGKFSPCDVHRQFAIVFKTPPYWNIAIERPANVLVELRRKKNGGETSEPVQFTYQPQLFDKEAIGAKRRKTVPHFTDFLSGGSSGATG

Assay [3] has as its target T3, GST-Nv-NF-kB (Ser allele) (Nematostella vectensis, UniProt A7UNT2 2-411).
T3 sequence: T2 sequence with Q21R, C66S, S207N, E215Q, V217A, E225K, A268E, D399E

The target of assay [4] is T4, GST-Co-NF-kB (Capsaspora owczarzaki, UniProt F1ARL5 200-546).
T4 sequence: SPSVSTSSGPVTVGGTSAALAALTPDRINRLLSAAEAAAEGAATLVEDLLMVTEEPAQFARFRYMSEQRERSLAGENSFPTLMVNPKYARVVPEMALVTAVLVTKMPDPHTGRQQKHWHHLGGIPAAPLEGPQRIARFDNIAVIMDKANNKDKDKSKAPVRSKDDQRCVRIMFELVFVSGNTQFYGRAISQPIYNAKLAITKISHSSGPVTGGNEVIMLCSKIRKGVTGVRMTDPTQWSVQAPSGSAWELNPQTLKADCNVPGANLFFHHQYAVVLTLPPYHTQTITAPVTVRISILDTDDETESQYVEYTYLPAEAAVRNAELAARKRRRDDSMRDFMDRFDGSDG

For assay [5], the target named is T5, GST-Dm-Relish (Drosophila melanogaster, UniProt Q94527 99-473).
T5 sequence: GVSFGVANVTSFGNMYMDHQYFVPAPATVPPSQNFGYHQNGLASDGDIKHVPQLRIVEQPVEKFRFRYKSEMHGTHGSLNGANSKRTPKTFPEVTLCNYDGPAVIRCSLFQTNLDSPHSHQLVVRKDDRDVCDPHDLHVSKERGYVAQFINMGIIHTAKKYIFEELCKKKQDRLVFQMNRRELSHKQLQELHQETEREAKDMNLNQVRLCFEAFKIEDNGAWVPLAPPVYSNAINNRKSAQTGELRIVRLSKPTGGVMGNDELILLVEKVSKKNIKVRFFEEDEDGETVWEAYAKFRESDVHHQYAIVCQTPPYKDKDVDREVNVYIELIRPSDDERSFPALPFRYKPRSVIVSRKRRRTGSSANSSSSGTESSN

The target of assay [6] is T6, GST-Aq-NF-kB (Amphimedon queenslandica, UniProt A9Y5G7 2-389).
T6 sequence: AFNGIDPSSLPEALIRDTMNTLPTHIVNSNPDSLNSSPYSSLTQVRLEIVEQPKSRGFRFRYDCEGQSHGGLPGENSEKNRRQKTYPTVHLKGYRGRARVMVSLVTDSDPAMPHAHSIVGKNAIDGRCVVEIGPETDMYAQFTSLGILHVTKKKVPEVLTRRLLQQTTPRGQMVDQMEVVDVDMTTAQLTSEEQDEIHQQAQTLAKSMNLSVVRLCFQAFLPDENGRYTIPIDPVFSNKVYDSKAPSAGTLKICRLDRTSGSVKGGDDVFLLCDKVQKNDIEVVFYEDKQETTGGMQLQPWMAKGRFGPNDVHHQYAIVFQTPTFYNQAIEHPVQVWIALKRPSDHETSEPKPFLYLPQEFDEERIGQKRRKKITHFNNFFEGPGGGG

Assay [7] has as its target GST-Hu-p50 (Homo sapiens, UniProt P19838 7-356).

Residue numbers refer to the chain shown, from its start.

Results on 11 sequences are retold here after publication PMC5700166.

Chain of GST-Hu-p50 (P19838 7-356): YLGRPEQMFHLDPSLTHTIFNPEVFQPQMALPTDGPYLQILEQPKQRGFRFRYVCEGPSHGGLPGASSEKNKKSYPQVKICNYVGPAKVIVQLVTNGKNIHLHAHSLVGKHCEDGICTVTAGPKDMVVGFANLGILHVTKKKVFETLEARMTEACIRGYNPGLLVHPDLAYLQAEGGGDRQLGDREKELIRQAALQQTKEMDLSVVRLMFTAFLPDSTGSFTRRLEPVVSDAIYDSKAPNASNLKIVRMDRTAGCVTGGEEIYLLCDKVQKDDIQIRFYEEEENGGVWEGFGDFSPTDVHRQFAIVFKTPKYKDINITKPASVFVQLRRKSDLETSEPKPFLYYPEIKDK

For the sequence “CCGATTAACATCAAATATTCCCCTGATGTTAATCGGGTCTTGATTCGCTTGACGCTGCTG”, the binding signal in assay [1] worked out at 8.25 z-score; in assay [2], 10.7 z-score; in assay [3] it was 11 z-score; in assay [4], 10.1 z-score; in assay [5] it was 7.22 z-score; in assay [6], 8.12 z-score. This sequence also yielded a binding signal in assay [7] of 6.65 z-score.

As to “CCGATTAACATCAAAAACCCCCCTGATGTTAATCGGGTCTTGATTCGCTTGACGCTGCTG”, the binding signal in assay [1] stood at 10.5 z-score; in assay [2], 9.26 z-score; in assay [3] it was 9.71 z-score; in assay [4], 5.82 z-score; in assay [5] it was 11.3 z-score; in assay [6] it was 8.84 z-score. This sequence had a binding signal in assay [7] of 7.78 z-score.

For “CCGATTAACATCAGGAAACCCCATGATGTTAATCGGGTCTTGATTCGCTTGACGCTGCTG”, the binding signal amounted to 5.38 z-score in assay [1]; 4.14 z-score in assay [2]; 2.64 z-score in assay [3]; 1.76 z-score in assay [4]; 8.23 z-score in assay [5]; 4.84 z-score in assay [6]. The same sequence yielded a binding signal in assay [7] of 4.69 z-score.

As to “CCGATTAACATCAATATTTCCCCTGATGTTAATCGGGTCTTGATTCGCTTGACGCTGCTG”, the binding signal in assay [1] worked out at 8.09 z-score; in assay [2] it was 10.1 z-score; in assay [3], 13.2 z-score; in assay [4] it was 10.7 z-score; in assay [5] it was 5.87 z-score; in assay [6], 6.9 z-score. In assay [7], this sequence registered a binding signal of 7.24 z-score.

As for “CCGATTAACATCAGAGAATCCCCTGATGTTAATCGGGTCTTGATTCGCTTGACGCTGCTG”, the binding signal in assay [1] worked out at 9.54 z-score; in assay [2] it was 9.8 z-score; in assay [3], 10.9 z-score; in assay [4], 3.37 z-score; in assay [5], 8.56 z-score; in assay [6] it was 7.28 z-score. Besides, the binding signal in assay [7] turned out to be 6.99 z-score.

For “CCGATTAACATCAGGAAACCCCCTGATGTTAATCGGGTCTTGATTCGCTTGACGCTGCTG”, the binding signal in assay [1] was 11.2 z-score; in assay [2] it was 10.1 z-score; in assay [3], 9.07 z-score; in assay [4], 3.13 z-score; in assay [5] it was 10.1 z-score; in assay [6], 10.5 z-score. The sequence also returned a binding signal in assay [7] of 8.19 z-score.

In the case of “CCGATTAACATCAAATTCCCGGGTGATGTTAATCGGGTCTTGATTCGCTTGACGCTGCTG”, the binding signal was determined as 3.33 z-score in assay [1]; 3.9 z-score in assay [2]; 3.88 z-score in assay [3]; 4.43 z-score in assay [4]; 3.94 z-score in assay [5]; 3.13 z-score in assay [6]. Besides, the binding signal in assay [7] came out at 3.85 z-score.

With “CCGATTAACATCAGATCTCCCCCTGATGTTAATCGGGTCTTGATTCGCTTGACGCTGCTG”, the binding signal in assay [1] was found to be 6.98 z-score; in assay [2], 5.31 z-score; in assay [3] it was 6.01 z-score; in assay [4] it was 8.07 z-score; in assay [5] it was 2.64 z-score; in assay [6], 4.88 z-score. For the same sequence, the binding signal in assay [7] stood at 5.76 z-score.

Turning to “CCGATTAACATCAGGGGAAAGACTGATGTTAATCGGGTCTTGATTCGCTTGACGCTGCTG”, the binding signal turned out to be 4.98 z-score in assay [1]; 6.57 z-score in assay [2]; 7.06 z-score in assay [3]; 4.97 z-score in assay [4]; 6.16 z-score in assay [5]; 5.51 z-score in assay [6]. In assay [7], this sequence registered a binding signal of 4.9 z-score.

Regarding “CCGATTAACATCAAAATCCCCCCTGATGTTAATCGGGTCTTGATTCGCTTGACGCTGCTG”, the binding signal in assay [1] was determined as 10.4 z-score; in assay [2], 9.21 z-score; in assay [3], 10.9 z-score; in assay [4] it was 8.91 z-score; in assay [5], 9.53 z-score; in assay [6] it was 8.11 z-score. The same sequence gave a binding signal in assay [7] of 7.61 z-score.

In the case of “CCGATTAACATCAAATTTCCCATTGATGTTAATCGGGTCTTGATTCGCTTGACGCTGCTG”, the binding signal was 2.36 z-score in assay [1]; 4.83 z-score in assay [2]; 4.27 z-score in assay [3]; 3.32 z-score in assay [4]; 2.68 z-score in assay [5]; 4.29 z-score in assay [6]. In assay [7], the binding signal was 3.86 z-score.
